Assay outcomes as filed in PubChem.
A selection: hits, their analogues and other compounds. The true share with any hit is near 7.3%.
FLuc modulator – inhibits or activates purified firefly luciferase, miR-21 counter-screen. AID 588342. Potency, µM (titrated, usually from 57.5 µM), for inactives: at the highest dose activity change, negative = inhibition, usual class: inhibitors. 6.9% of 360,000 active. purified FLuc, Km substrates, luminescence inhibition;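 further: plate controls were vehicle for no effect and reference inhibitor for full effect; nearly all actives have a fitted effect of over 55% in size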
Target sequence (P08659 whole entry, looked up): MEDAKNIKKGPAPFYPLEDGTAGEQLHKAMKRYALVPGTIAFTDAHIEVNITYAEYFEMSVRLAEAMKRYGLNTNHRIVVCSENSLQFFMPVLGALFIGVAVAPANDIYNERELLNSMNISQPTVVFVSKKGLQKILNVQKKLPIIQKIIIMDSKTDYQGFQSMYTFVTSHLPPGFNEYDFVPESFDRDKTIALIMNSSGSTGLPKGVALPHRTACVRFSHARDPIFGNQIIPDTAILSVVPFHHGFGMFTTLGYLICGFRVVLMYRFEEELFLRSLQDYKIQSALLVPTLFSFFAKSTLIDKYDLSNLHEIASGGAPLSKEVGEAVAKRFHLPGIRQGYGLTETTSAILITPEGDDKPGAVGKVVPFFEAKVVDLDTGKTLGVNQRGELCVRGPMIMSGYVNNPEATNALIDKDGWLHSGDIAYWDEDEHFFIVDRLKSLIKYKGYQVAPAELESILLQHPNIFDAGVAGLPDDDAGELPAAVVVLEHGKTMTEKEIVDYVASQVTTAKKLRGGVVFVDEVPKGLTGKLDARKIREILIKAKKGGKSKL
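Purified P. pyralis luciferase (10nM final) with 10uM D-luciferin and 10uM ATP (Km levels) in 50mM Tris acetate pH 7.5, 10mM Mg acetate, 0.01% Tween-20, 0.05% BSA; qHTS 6-point titration, ~60 µM downward; luminescence read.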
ELG1 genotoxic – inducers of genotoxicity in HEK293T ELG1-luciferase cells. Potency, µM (titrated, usually from 46 µM), for inactives: top-dose activity change, positive = activation, hits mostly activators. HEK293T ELG1-luciferase reporter, luminescence, 16 h. 1.3% of 330,000 active; further: % of control where 0% means no effect; nearly all actives have a fitted effect of over 60% in size
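After overnight (16 hr) compound treatment at 37 °C, ELG1-luciferase HEK293T cells were lysed with ONE-Glo; luminescence quantified 30 min later at room temperature.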
NPC1 promoter act – activates the NPC1 promoter. Huh7 NPC1 promoter luciferase reporter, 24 h. Potency, µM (titrated, usually from 9.22 µM), for the others: top-dose activation, usual class: activators. 2.4% of 320,000 active. AID 485313; further: % of control where 0% means no effect; nearly all actives have a fitted effect of over 60% in size
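Readout is luciferase luminescence, reflecting NPC1 promoter activation in stably transfected Huh7 cells after 24 h compound exposure at 37 °C in reduced-serum medium with 10% FBS.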
Rab9 promoter act – activates the Rab9 promoter. Potency, µM (titrated, usually from 9.22 µM), for the others: at the highest dose activation, negative = inhibition, most hits filed as activators. Huh7 Rab9 promoter-luciferase reporter, luminescence, 24 h. AID 485297. 2.8% of 320,000 active; further: % of control where 0% means no effect; nearly all actives have a fitted effect of over 60% in size
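Luminescence read-out: Huh7 cells stably expressing Rab9-luciferase, treated 24 h with compound at 37 °C, then lysed with luciferase reagent for 10 min at ambient before reading.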
p53 reactivator – restores transcriptional activity of mutant p53 | AID 504706 | Potency, µM (highest dose often 92.2 µM), for the others: at the highest dose activity change, positive = activation, most hits filed as activators | H1299 p53-A138V BP100-luciferase reporter, luminescence, 24 h | 0.063% of 320,000 active; further: % of control where 0% means no effect; nearly all actives have a fitted effect of over 45% in size
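H1299 (p53-null), stable ts p53-A138V + BP100-Luc; 1000 cells/well, Opti-MEM/10% FBS; cpd 4 pt, 1:5; 24 h, 37 deg C, 5% CO2; detection reagent 10 min RT; luminescence.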
SMN2 splice up – enhancers of SMN2 splice variant expression; AID 1458; HEK293 SMN2-luciferase splicing reporter, luminescence, 30-36 h; Potency, µM (doses to about 46.1 µM), inactives show top-dose activity change, positive = activation, hits mostly activators; 2.8% of 210,000 active; further: % of control where 0% means no effect; nearly all actives have a fitted effect of over 55% in size
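qHTS luciferase splicing reporter: luminescence rises when SMN2 exon 7 is included in transfected HEK293 cells. Compound exposure lasted 30-36 h at 37C, with 4.5 mM final sodium butyrate as control, followed by a ONE-Glo read.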
The depositor's hits bear a star; ? = inconclusive; nt = no result given; [ ] = remark or other dose. The call rests on the fitted dose curve; in most records, active means well fitted curve in the direction sought with a large enough effect; inconclusive means small, poorly fitted or top-dose-only effect, or another doubt; inactive means no such curve, though single readings can be large; an effect the other way counts as inactive or inconclusive. Potency means the concentration at half of the fitted maximal effect.

SMILES | FLuc modulator | ELG1 genotoxic | NPC1 promoter act | Rab9 promoter act | p53 reactivator | SMN2 splice up
N#C/C(=C(\O)C(=O)O)c1ccc(-c2cccc3ccccc23)cc1 | nt | nt | nt | nt | nt | -6.8%[9.22 µM]
COc1ccc(N2CCN(C(=O)c3cc4c(s3)CCCCC4)CC2)cc1 | 16.9µM* | -0.4% | 3.2% | -1.2% | 10.8% | nt
Cc1cc2ccccn2c1C(=O)Nc1cccc(Cl)c1 | 13.5µM* | 12.4% | -18.1% | 28.0% | 4.8% | 26.6%
Cc1cc(C(=O)N(C)C2CCCCC2)no1 | 0.2% | 8.8% | 3.7% | 0.1% | -2.2% | nt
NNc1nc2sc3c(c2c(=O)n1-c1ccccc1)CCCC3 | 12µM* | 4.9% | -6.2% | 0.8% | 29.8% | nt
C=CCNC(=O)c1cc(-c2cccs2)on1 | 13.5µM* | nt | nt | nt | nt | nt
CCOc1ccc(/C=N/NC(=O)Cc2cccs2)cc1 | 16.9µM* | ? | ? | ? | 24.1% | nt
COc1ccccc1Nc1nnc(SCC(=O)N2CCCC2=O)s1 | 9.53µM* | 16.8% | 2.2% | -7.1% | 0.5% | -25.6%
COc1ccc2nc(-c3ccccc3)cc(C(=O)OCC(=O)N3CCCCC3)c2c1 | 21.3µM* | -8.2% | -3.0% | -1.2% | -0.2% | nt
CN[C@@H](CC(C)C)C(=O)N[C@@H]1C(=O)N[C@H](CC(N)=O)C(=O)N[C@@H]2C(=O)N[C@H]3C(=O)N[C@H](C(=O)N[C@H](C(=O)O)c4cc(O)cc(O)c4-c4cc3ccc4O)[C@H](O)c3ccc(c(Cl)c3)Oc3cc2cc(c3O[C@H]2O[C@@H](CO)[C@@H](O)[C@@H](O)[C@@H]2O[C@@H]2C[C@](C)(N)[C@H](O)[C@H](C)O2)Oc2ccc(cc2Cl)[C@@H]1O | nt | nt | nt | nt | nt | -5.8%[20.6 µM]
CCN(CC)CCNC(=O)c1ccc2c(=O)n(CCc3ccccc3)c(=O)[nH]c2c1 | 0.9% | -0.4% | 4.7% | 3.1% | 11.0% | 15.6%
Cc1ccc(-n2ncc3c(NC4CCCCC4)ncnc32)cc1C | 0.601µM* | nt | nt | nt | nt | nt
Cn1ncc(Br)c1C(=O)N/N=C/c1ccc(OS(=O)(=O)c2ccccc2)cc1 | 1.4% | 6.2% | 2.9% | -0.5% | 5.3% | 1.7%
O=C1c2ccccc2-c2ccc(NC(=O)[C@H]3CCCC[C@@H]3C(=O)O)cc21 | nt | nt | nt | nt | nt | -1.7%[9.22 µM]
Cc1nc2ccccc2cc1C(=O)N(C)Cc1ccccc1 | -5.9% | -7.5% | -1.5% | -1.0% | 1.0% | nt
N/C(=N\OC(=O)c1cccc(Cn2cc(C(F)(F)F)ccc2=O)c1)c1ccccc1 | ? | -5.2% | 2.1% | -3.3% | 6.8% | nt
COCCn1c(C)cc(C(=O)CSc2nnnn2C2CCCC2)c1C | 0.0849µM* | ? | 0.1µM* | ? | -15.5% | nt
CCOC(=O)c1c(C)[nH]c(C)c1S(=O)(=O)N(C)CC(=O)N1CCN(c2cccc(C)c2C)CC1 | 3.2% | nt | nt | nt | nt | nt
Cc1cc(NS(=O)(=O)c2ccc(NC(=S)NC(=O)c3ccccc3)cc2)no1 | -16.0% | 1.3% | 0.5% | 0.8% | 11.0% | 3.1%
Cn1cccc1/C=C1\SC(=S)N(Nc2ccccc2)C1=O | ? | 9.5% | 11.9% | 17.1% | 5.4% | nt
NC(=S)SCCC(=O)O | nt | nt | nt | nt | nt | -15.2%[9.22 µM]
Cn1cc(/C=N/Nc2ccccc2)c2ccccc21 | 13.5µM* | ? | 14.4% | ? | 3.4% | ?
CCOC(=O)c1sc(NC(=O)C2CCC2)cc1C | 12µM* | ? | ? | ? | 0.7% | 15.8µM*
COc1ccc(-c2nn(CCC#N)cc2C=C(C#N)C#N)cc1 | 4.0% | 0.7% | 0.8% | 14.1% | 6.6% | nt
Cc1cccn2c(=O)cc(COC(=O)C(C)Oc3ccccc3)nc12 (stereo unspecified) | nt | 1.0% | nt | nt | -0.4% | nt
SMILES | FLuc modulator | ELG1 genotoxic | NPC1 promoter act | Rab9 promoter act | p53 reactivator | SMN2 splice up
CCCc1ccc2oc(C(=O)N3CCC(N4CCCC(O)C4)CC3)c(C)c2c1 (stereo unspecified) | -19.0% | 1.9% | -0.8% | 2.0% | 2.6% | nt
CCn1c(C)nc2cc(C(=O)N/N=C/c3ccc(O)cc3)ccc21 | 15.1µM* | 9.5% | 0.8% | -3.1% | 5.4% | 21.3%
COc1cccc(CNC(=O)CN2C(=O)N(c3ccc(C)cc3C)S(=O)(=O)c3ccccc32)c1OC | -2.3% | nt | nt | nt | nt | nt
Cn1nnnc1SCC(=O)Nc1ccc(Br)cc1Br | nt | 4.2% | nt | nt | -5.1% | nt
COc1ccc(C2=NN(c3ccccc3)C(c3cn(CCC(=O)O)nc3-c3ccccc3)C2)cc1 (stereo unspecified) | 4.26µM* | 4.3% | 6.9% | 15.8% | -3.9% | 10.8%
CC(=O)Cc1nsc(Nc2ccc3c(c2)OCCO3)n1 | 23.9µM* | ? | 3.55µM* | 3.98µM* | 26.1% | 12.6µM*
Nc1ccc2c(c1)C(=O)c1ccccc1C2=O | 13.5µM* | ? | ? | 3.98µM* | ? | 15.8µM*
O=C(COc1cc2oc(=O)cc(-c3ccccc3)c2cc1Cl)NCC1CCC(C(=O)O)CC1 (stereo unspecified) | ? | 9.4% | 1.8% | -4.0% | nt | nt
C=CCN(C(=O)C1=NN(C2CCS(=O)(=O)C2)C(=O)CC1)c1nc(-c2ccc([N+](=O)[O-])cc2)cs1 (stereo unspecified) | -17.6% | 12.5% | 3.98µM* | 2.82µM* | -2.8% | 11.2µM*
Cc1ccc(C(=O)Nc2cc3ccccc3oc2=O)cc1 | 0.0757µM* | ? | 0.708µM* | ? | -11.1% | nt
C=CCn1c(SCC(=O)Nc2ccc(-c3nc4ccc(C)cc4s3)cc2)nnc1-c1ccncc1 | ? | ? | ? | ? | ? | 7.08µM*
CC(=O)Nc1ccc(NC(=O)Nc2cccc(Cl)c2)cc1 | ? | ? | 28.6% | 27.5% | 12.4% | nt
O=S(=O)(NC1CC1)c1ccc(S(=O)(=O)N2CCCC3(CCCCC3)C2)cc1 | 5.1% | 5.4% | -0.8% | -3.2% | 0.7% | -3.9%
Cc1cc(C)c(S(=O)(=O)Nc2cc(SCC(=O)O)c(O)c3ccccc23)cc1C | ? | -9.7% | 7.7% | 4.8% | -26.4% | -115.2%
COc1ccc(S(=O)(=O)c2c(SC)nn(CC(=O)Nc3ccc(C)c(Cl)c3)c2N)cc1 | -1.3% | nt | nt | nt | nt | nt
c1ccc2sc(-c3ccc4c(c3)OCO4)nc2c1 | 0.536µM* | 0.581µM* | 0.562µM* | 0.316µM* | ? | 7.08µM*
c1ccc(-c2csc(NNC3=NCCCCC3)n2)cc1 | 15.1µM* | ? | 0.4% | 12.4% | ? | -1.1%
COCCNC(=O)CCn1c(=O)c2cc(OC)c(OC)cc2n(CC(=O)Nc2ccccc2OC)c1=O | 0.4% | nt | nt | nt | nt | -12.4%
O=c1[nH]c(SCc2ccccc2)nc2ccsc12 | 16.9µM* | 15.6% | 6.5% | 8.2% | 10.8% | ?
